Assay outcomes: PubChem BioAssay, several laboratories
An excerpt weighted towards active compounds, which were near 4.3% of everything screened.
esBAF inh: inhibitors of esBAF chromatin remodeling in mouse ES cells; Bmi1-luciferase knock-in reporter, 24 h; 100% = twice the neutral-well signal; reporter increase, % at 12.5 µM; actives 2% (n = 350,000); in the data active = activation above about 40%; inconclusive = no clear call, values can overlap the other calls;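 also: 0% = median of the plate's neutral control wells and 100% = double that signal; a rise in the Bmi1 reporter signal indicates esBAF inhibition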
MITF TRPM1 HTS: increases MITF-driven TRPM1 promoter luciferase signal. SK-MEL-5 TRPM1-promoter luciferase, 24 h; % of positive control, neutral wells = 0. activation, % at 12.5 µM. actives 0.75% (n = 300,000). AID 588334;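 active = mean activation of at least 80% with every replicate also reaching 80%; inconclusive = mean reaches 80% but some replicate falls short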;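 also: 0% = neutral control wells and 100% = parthenolide positive control wells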
SMARCA2 act: activators of SMARCA2 function; MG213 cells, MMTV-luciferase reporter, dexamethasone, overnight; activation, % at 9.1 µM; actives 1% (n = 370,000); AID 652017; in the data active = activation above about 7.8%;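 also: 0% = vehicle wells and 100% = reference activator wells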
Wnt act: Wnt/beta-catenin pathway activation. Wnt/beta-catenin reporter cell assay, activator, plate reader. activation, % at 9.35 µM. actives 1.2% (n = 300,000); in the data active = activation above about 30%, passing the limit was not always enough; inconclusive = no clear call, values can overlap the other calls;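 also: 0% = neutral control wells and 100% = positive control wells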
FGF22 binding: binders of recombinant human FGF22 by thermal shift | Q9HCT0 | SYPRO orange fluorescence; percent of sucrose octasulfate shift, DMSO zero | activity (Tm shift, normalised), % at 9.99 µM | actives 1.5% (n = 340,000);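 active = mean Tm shift, scaled 0 neutral to 100 positive control, at about 1.3% or above, every replicate too, limit read from the data; inconclusive = no clear call, values can overlap the other calls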
AF4-AF9 inh: blocks AF4 peptide binding to human AF9; actives 0.47% (n = 350,000); inhibition, % at 10 µM; AlphaScreen, biotin-AF4 peptide binding to FLAG-AF9;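 active = every replicate reaching a set inhibition limit, whatever the replicate mean, cut at about 25% in these data; inconclusive = mean inhibition reaches that limit but some replicates miss it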;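 also: 0% = plate neutral control median and 100% = total signal loss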
Target sequence (P42568 whole entry, looked up): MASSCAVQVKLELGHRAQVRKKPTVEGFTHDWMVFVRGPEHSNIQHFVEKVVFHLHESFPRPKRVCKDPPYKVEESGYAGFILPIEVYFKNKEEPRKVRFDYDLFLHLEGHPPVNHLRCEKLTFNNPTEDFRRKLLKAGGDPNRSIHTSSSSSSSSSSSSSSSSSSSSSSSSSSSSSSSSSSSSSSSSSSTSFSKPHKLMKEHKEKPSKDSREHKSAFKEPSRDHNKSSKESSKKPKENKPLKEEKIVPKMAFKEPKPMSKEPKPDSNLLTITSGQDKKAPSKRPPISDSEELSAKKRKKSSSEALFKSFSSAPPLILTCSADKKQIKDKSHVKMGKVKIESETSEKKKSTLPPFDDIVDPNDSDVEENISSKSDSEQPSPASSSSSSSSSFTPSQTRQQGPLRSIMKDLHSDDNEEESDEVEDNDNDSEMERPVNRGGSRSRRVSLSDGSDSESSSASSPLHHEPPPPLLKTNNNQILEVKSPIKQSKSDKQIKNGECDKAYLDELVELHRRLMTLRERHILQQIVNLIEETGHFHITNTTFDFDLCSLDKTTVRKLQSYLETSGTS
SMARCA2 conf: SMARCA2 activation, confirmation screen | actives 30% (n = 3,500) | MG213 cells, MMTV-luciferase with dexamethasone, luminescence, overnight; MG213 cells expressing E1A, Rb sequestered; DMSO wells 0%, reference activator 100% | shares compounds with SMARCA2 act | activation, % at 9.1 µM | AID 652260;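 active = activation above its plate's cutoff, the mean activation of tested wells plus 3 SD, cut at about 7.9% in these data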
VP16 Luc act: activates GAL4-VP16 luciferase, flagging SMARCA2 activator hits; shares compounds with SMARCA2 act; HEK293 GAL4-VP16 pG5luc reporter, luciferase luminescence; scaled: DMSO wells 0%, SAHA wells 100%; activation, % at 9.1 µM; actives 41% (n = 3,500);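 active = activation above the solvent-only control well mean plus 3 SD, averaged across control plates, cut at about 5.2% in these data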
Active calls of the source: *; ? = inconclusive; . = no result shown.

SMILES	esBAF inh	MITF TRPM1 HTS	SMARCA2 act	Wnt act	FGF22 binding	AF4-AF9 inh	SMARCA2 conf	VP16 Luc act
O=C(N/N=C/C(Br)=C/c1ccccc1)C1CC1	.	17.9	9.6*	6.1	0.3	2.9	10.0*	5.6*
CCCNC(=O)[C@H]1N[C@H]2c3ccc(C4=CCCCC4)c(=O)n3C[C@H]2[C@@H]1CO	4.9	.	.	.	-0.2	1.6	.	.
Cc1cc(NC(=O)c2ccc([N+](=O)[O-])o2)ccc1NC(=O)c1ccco1	.	-73.5	10.1*	?	0.0	0.3	17.7*	2.1
C[C@H]1CN([C@@H](C)CO)S(=O)(=O)c2ccc(-c3ccccc3F)cc2O[C@H]1CN(C)Cc1cccnc1	-11.9	.	.	.	0.0	10.0	.	.
O=C(NCc1nnc2c(C(F)(F)F)cc(Cl)cn12)c1cccnc1	-10.9	3.3	9.5*	0.2	-0.1	-11.8	-3.8	2.2
O=C(Cc1cccs1)N/N=C/C(Cl)=C/c1ccccc1	.	77.8	3.7	?	0.0	-5.9	.	.
O=S(=O)(NNc1ccc(Cl)nn1)c1ccc(F)cc1	.	-9.9	8.4*	-3.3	.	.	1.4	1.1
COc1ccc(C(=O)NCc2ccncc2)cc1OC	.	-36.2	1.5	-2.2	0.3	6.7	.	.
O=C(C[C@H]1CC[C@@H]2[C@H](COC[C@H](O)CN2C(=O)c2cnccn2)O1)NCc1ccccc1	-0.7	.	.	.	0.0	-0.7	.	.
NC(=O)C1CCCN(Cc2ccc(Cl)cc2)C1 (stereo not drawn)	-12.1	7.8	8.3*	.	.	.	6.0	-1.1
CCS(=O)(=O)Nc1ccc2c(c1)C(=O)N(C)C[C@H](OC)[C@@H](C)CN(CC1CCCC1)[C@H](C)CO2	0.4	.	.	.	.	.	.	.
CC(C)CC#Cc1ccc([C@H]2[C@@H](CO)N3CCCCN(C(=O)c4ccc5c(c4)OCO5)C[C@H]23)cc1	.	.	.	.	-0.2	14.6	.	.
Cc1cc(C(=O)N(C)CC2CCCN(CCc3ccc(F)cc3)C2)c(C)o1 (stereo not drawn)	-5.6	-12.8	2.9	-0.9	-0.3	3.1	.	.
CC(=O)N(C)C[C@@H]1Oc2cc(C#Cc3ccccc3)ccc2S(=O)(=O)N([C@H](C)CO)C[C@H]1C	1.6	.	.	.	-0.5	2.3	.	.
c1ccc(CSc2ccc(-c3ccc4c(c3)OCO4)nn2)cc1	.	89.5*	10.9*	34.7*	.	.	7.9*	5.0
COc1cccc(N2C(=O)C(c3ccccc3)=C(c3nc4ccccc4s3)C2NC(C)=O)c1 (stereo not drawn)	-4.5	-3.8	0.2	5.8	.	.	.	.
Cc1noc(C)c1NC(=O)N(C)C[C@H]1Oc2ccc(NS(=O)(=O)c3cccs3)cc2C(=O)N([C@H](C)CO)C[C@H]1C	-4.9	.	.	.	-0.3	-12.7	.	.
CN(C[C@@H]1[C@H](c2ccccc2)[C@@H](CO)N1C(=O)C1CCC1)C(=O)c1ccccn1	3.4	.	.	.	0.1	-3.9	.	.
COC[C@@H]1CCCN1c1ccc2c(c1)O[C@H]1CCN(C1)S2(=O)=O	.	.	-2.4	.	.	.	.	.
COC(=O)CC1C(=O)NCCN1C(=O)c1ccc([N+](=O)[O-])cc1 (stereo not drawn)	-6.3	-0.4	10.0*	-0.1	-0.2	-1.1	4.6	0.1
COc1ccc(NC(=O)C2(c3ccc(NC(=O)c4ccc(C)cc4)cc3)CCCC2)cc1	-3.4	0.5	-2.5	-2.7	0.1	4.0	.	.
COc1ccc(S(=O)(=O)Nc2cccc(SC)c2)cc1C(=O)N1CCOCC1	-5.2	12.2	9.6*	-1.8	-0.3	-3.9	0.2	-0.5
CN(C)C(=O)c1ccc(-c2ccc([C@H]3[C@@H](C#N)N(C(=O)C4CCC4)[C@@H]3CO)cc2)cc1	1.8	.	.	.	-0.1	-1.5	.	.
CCCn1nnnc1NC(=O)c1cc(Br)ccc1OC	.	-12.4	0.7	3.0	0.1	-3.7	.	.
C/C(=N/NC(=O)c1ccccn1)c1c[nH]c2ccccc12	54.8*	51.6	16.4*	12.4	-0.1	1.1	11.6*	3.5
SMILES	esBAF inh	MITF TRPM1 HTS	SMARCA2 act	Wnt act	FGF22 binding	AF4-AF9 inh	SMARCA2 conf	VP16 Luc act
CCc1cccc2c(C(=O)COC(=O)c3c(C)noc3C)c[nH]c12	2.3	18.7	8.6*	-4.3	0.2	1.5	3.8	0.4
Fc1ccc(N/N=C/c2cccnc2)c(F)c1	.	31.5	8.4*	4.1	0.2	7.5	1.4	0.9
O=C(NCC[C@@H]1CC[C@@H](NS(=O)(=O)Cc2ccccc2)[C@H](CO)O1)C1CCOCC1	-3.7	.	.	.	-0.2	0.2	.	.
O=C(Nc1ccc2c(c1)OCCO2)c1cccs1	8.0	42.8	4.4	14.8	-0.2	-0.3	.	.
O=C(c1cccc2ccccc12)N1CCCCC1	2.6	-4.2	3.7	-0.2	0.1	1.9	.	.
COc1cccc(NC(=O)CCc2c(C)nn(-c3ccc(N4CCOCC4)nn3)c2C)c1	27.2	8.7	10.6*	4.5	0.0	-28.4	1.8	2.9
Cc1nc2ccccn2c1-c1csc(Nc2cccc(O)c2)n1	.	3.9	-3.1	-1.1	0.1	5.2	.	.
COc1ccc(C2=NN(C(=O)c3ccco3)C(c3cccs3)C2)cc1OC (stereo not drawn)	15.6	.	11.6*	10.1	0.0	5.8	18.2*	4.5
Cc1cnc(C(=O)Nc2nnc(C3CC3)s2)cn1	32.8	.	8.8*	16.2	.	.	-0.8	2.1
CCOC(=O)c1sc(=NC(=O)c2cccc(C)c2)n(C)c1C	.	48.7	13.4*	13.8	0.2	-1.1	5.1	5.9*
COc1ccc(S(=O)(=O)N(C)C[C@H]2Oc3c(NC(=O)c4cnccn4)cccc3C(=O)N([C@H](C)CO)C[C@@H]2C)cc1	-3.3	.	.	.	-0.1	-1.2	.	.
Cc1cc(C(=O)O)cc(S(=O)(=O)Nc2c(C)nn(C)c2C)c1C	0.1	-6.2	9.4*	-2.0	0.0	-3.5	-1.8	-0.1
CC(C)C(=O)Nc1ccc(NC(=O)c2ccco2)cn1	12.6	52.1	8.1*	0.0	.	.	4.7	2.4
Nc1c(-c2ccccc2)c(CN2CCOCC2)nn1-c1ccccc1	.	1.0	12.5*	1.8	0.4	1.3	-1.7	1.4
COc1ccc(-c2cc(OC)c3ccccc3n2)cc1	.	-3.8	-0.2	.	.	.	.	.
Cc1cc(C2=NNC(=NC3CC3)SC2)c(C)n1-c1ccccc1	.	-99.5	-7.5	-32.2	0.2	-4.4	.	.
CCCCCCOC(=O)c1ccc(N)cc1	.	48.7	8.0*	2.4	0.0	4.3	6.3	5.8*
